# According to PubChem BioAssay:
# “And” between values parts separate entries of the source, which are not always exact repeats. Equal entries are not always repeated. The source holds several records for some structures; these can differ, active in one and inactive in another. The source made the active and inactive calls.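 How the source made its calls, unless noted: active means inhibition at or above 50% relative to wild type and mutant plate controls; inactive means inhibition below 50%.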
# How the values were obtained:
# [1] = inhibitors of mutant huntingtin aggregation, primary screen, imaging, exon1htt(103Q)mCFP cells, high-content imaging (AID 483;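 active means visual image review flags a hit and inhibition of aggregation exceeds 20%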;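 further: compound exposure lasted 3 days before fixation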;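 on nuclei count: percent of the per-plate median nuclei count of sample wells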); conditions: exon1htt(103Q)mCFP cell line, aggregate imaging, at 2 µM; inhibition of aggregation: stronger effect = higher value; nuclei count: measured here: cell count, toxicity
# [2] = inhibitors of E-selectin induction by TNFa, primary screen, imaging, HUVEC, immunofluorescence, MLSMR starter and 10KST1 sets (AID 487;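 active means visually confirmed hit in the image check and inhibition above 20%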;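 on inhibition: signal is fraction of cell area covered by stained E-selectin grains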;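 on nuclei count: 100% = median nuclei count of all wells on the same plate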); conditions: HUVEC TNFalpha-induced E-selectin immunofluorescence imaging, at 2 µM; inhibition: stronger effect = higher value; nuclei count: measured here: cell number, toxicity
# [3] = DUSP6 inhibitors restoring Erk phosphorylation by chemical complementation, primary imaging in DUSP6-transfected HeLa (AID 609;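 active means compounds giving at least 50% inhibition in the cell-based MKP-3 phosphatase rescue imaging test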;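 on inhibition: phospho-Erk level distribution per well compared with pooled transfected vehicle control wells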); conditions: HeLa MKP-3 transfected, phospho-Erk imaging KS statistic, at 10 µM, cells stimulated with TPA for 15 min
# [4] = molecular target: Dual specificity protein phosphatase 6 (Homo sapiens) (UniProt Q16828); assay: as above; conditions: HeLa MKP-3 transfected, phospho-Erk imaging KS statistic; at 10 µM; stronger effect = higher value; cells stimulated with TPA for 15 min
# [5] = molecular target: Voltage-gated potassium channel subunit beta-2 (Rattus norvegicus) (UniProt P62483); assay: KvBeta enzyme negative modulators, primary screen, biochemical, NADPH fluorescence (AID 622;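 active means fluorescence slope higher than the sample average by over 3 SD, cut at about -0.22 in these data, passing the limit was not always enough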;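 further: slope of raw intensity against log time taken from 70 to 1610 s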); conditions: recombinant KvBeta, 4-cyanobenzaldehyde reduction, at 10 µM, stronger effect = higher value
# [6] = molecular target: Voltage-gated potassium channel subunit beta-2 (Rattus norvegicus) (UniProt P62483); assay: KvBeta positive modulators, primary screen, biochemical, NADPH fluorescence (AID 623;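 active means NADPH fluorescence slope more negative than the mean of all samples by about 3 SD, 99.7% confidence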;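 further: fluorescence intensity change per second fitted from 20 to 320 s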); conditions: Recombinant KvBeta, NADPH fluorescence decrease slope, 10 min; at 10 µM; stronger effect = lower value
# [7] = molecular target: Alpha-2C adrenergic receptor (Homo sapiens) (UniProt P18825); assay: modulators of alpha2C/GIRK thallium flux, primary screen, cell-based, HEK293 alpha2C/GIRK1/2 (AID 624;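 active means fluorescence slope after compound addition differing from the mean of all screened samples at 99.7% confidence, in either direction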;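 further: slope of fluorescence ratio to pre-addition baseline per second over 15 to 24 s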); conditions: thallium flux BTC fluorescence, at 10 µM, actives lie on both sides
# [8] = inhibitors of larval lipid processing in zebrafish, primary screen, whole organism, PED6 fluorescence, gall bladder and intestine (AID 686;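 active means a full or partial loss of lipid-probe fluorescence in the fish gall bladder, intestine or both, judged by eye; inactive means no fluorescence loss, or compound toxic to the fish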;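 further: larvae 5 to 7 days old with five fish per well; signal comes from phospholipase A2 cleavage of quenched PED6 carried via bile; overnight exposure to compound and PED6 before scoring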); conditions: Zebrafish larvae PED6 lipid processing, fluorescence scoring; screened at 20 µM (by protocol)
# [9] = inhibitors of Chlamydomonas gravitaxis, primary screen, whole organism, Chlamydomonas reinhardtii, WT vs cilia-less mutant, absorbance, 96-well (AID 463189); conditions: OD600 absorbance, 2 days, at 10 µM, stronger effect = higher value;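 further: 0% = wild type cc124 cells in DMSO and 100% = ciliumless bld1 mutant cells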
# [10] = inhibitors of Sendai virus-induced IRF3 signaling, primary screen, TLR/RLR signaling modifier project, cell-based, Sendai virus stimulus, luciferase, 10K MLSCN set (AID 602276;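 active means inhibition at or above 50% at 10 µM; inactive means inhibition below 50%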;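 further: firefly luciferase from ISG56 promoter only with Renilla not read in this screen; 0% = Sendai virus plus DMSO and 100% = medium plus DMSO without virus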); conditions: HEK293 RL24 IRF3 luciferase reporter, at 10 µM, stronger effect = higher value
# [11] = inhibitors of poly I:C-induced TLR3 signaling, primary screen, cell-based, poly I:C stimulus, luciferase, 10K MLSCN set (AID 602277;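 active means inhibition of the reporter signal at or above 50%; inactive means inhibition below 50%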); conditions: HEK293-TLR3 RL24 IRF3 luciferase reporter, at 10 µM, stronger effect = higher value
# [12] = molecular target: Muscarinic acetylcholine receptor M4 (Homo sapiens) (UniProt P08173); assay: compounds altering M4/GIRK thallium flux, either direction, primary screen, M4 allosteric agonist project, cell-based, HEK293 M4/GIRK, BTC-AM (AID 625;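 active means fluorescence slope after compound addition differing from the mean of all tested samples at 99.7% confidence, mostly higher but some lower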;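 further: thallium influx through GIRK channels coupled to M4 in HEK293 cells with BTC-AM dye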); conditions: at 10 µM, actives lie on both sides
# [13] = measured here: cell density z-score
# [14] = measured here: nuclear c-Myc green intensity z-score
# [15] = measured here: nuclear pErk red intensity z-score, stronger effect = higher value
# Chain of Dual specificity protein phosphatase 6 (Homo sapiens) (Q16828 whole entry, looked up): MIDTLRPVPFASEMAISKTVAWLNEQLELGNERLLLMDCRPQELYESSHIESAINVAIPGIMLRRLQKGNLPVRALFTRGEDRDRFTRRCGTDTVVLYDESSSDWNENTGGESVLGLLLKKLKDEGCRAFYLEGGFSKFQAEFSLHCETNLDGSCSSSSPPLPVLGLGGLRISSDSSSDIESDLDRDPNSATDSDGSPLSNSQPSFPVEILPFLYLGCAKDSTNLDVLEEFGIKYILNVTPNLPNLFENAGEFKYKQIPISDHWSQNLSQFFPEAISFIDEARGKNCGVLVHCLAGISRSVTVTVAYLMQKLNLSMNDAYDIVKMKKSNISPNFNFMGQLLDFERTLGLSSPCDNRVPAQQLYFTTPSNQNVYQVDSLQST
# Chain of Alpha-2C adrenergic receptor (Homo sapiens) (P18825 whole entry, looked up): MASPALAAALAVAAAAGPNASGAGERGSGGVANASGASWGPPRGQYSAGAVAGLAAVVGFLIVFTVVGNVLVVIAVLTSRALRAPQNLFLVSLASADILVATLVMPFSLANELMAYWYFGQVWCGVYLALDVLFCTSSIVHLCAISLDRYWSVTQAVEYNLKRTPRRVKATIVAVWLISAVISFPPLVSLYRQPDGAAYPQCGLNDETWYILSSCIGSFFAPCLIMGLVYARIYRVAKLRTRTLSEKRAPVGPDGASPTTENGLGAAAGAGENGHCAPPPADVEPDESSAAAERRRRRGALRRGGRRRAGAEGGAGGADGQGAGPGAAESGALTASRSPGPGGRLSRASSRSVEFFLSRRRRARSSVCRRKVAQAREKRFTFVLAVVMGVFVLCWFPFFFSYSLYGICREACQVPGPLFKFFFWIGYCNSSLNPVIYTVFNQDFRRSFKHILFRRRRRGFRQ
# Chain of Voltage-gated potassium channel subunit beta-2 (Rattus norvegicus) (P62483 whole entry, looked up): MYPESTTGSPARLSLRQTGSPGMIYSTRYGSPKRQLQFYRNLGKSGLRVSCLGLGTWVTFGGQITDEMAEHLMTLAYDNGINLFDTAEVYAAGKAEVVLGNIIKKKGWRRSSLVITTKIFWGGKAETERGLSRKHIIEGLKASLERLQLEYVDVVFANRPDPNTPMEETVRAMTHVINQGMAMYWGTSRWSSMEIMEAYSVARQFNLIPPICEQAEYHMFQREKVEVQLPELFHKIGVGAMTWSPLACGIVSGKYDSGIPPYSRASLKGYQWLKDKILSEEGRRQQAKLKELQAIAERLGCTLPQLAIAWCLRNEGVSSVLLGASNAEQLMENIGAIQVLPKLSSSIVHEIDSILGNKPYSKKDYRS
# Chain of Muscarinic acetylcholine receptor M4 (Homo sapiens) (P08173 whole entry, looked up): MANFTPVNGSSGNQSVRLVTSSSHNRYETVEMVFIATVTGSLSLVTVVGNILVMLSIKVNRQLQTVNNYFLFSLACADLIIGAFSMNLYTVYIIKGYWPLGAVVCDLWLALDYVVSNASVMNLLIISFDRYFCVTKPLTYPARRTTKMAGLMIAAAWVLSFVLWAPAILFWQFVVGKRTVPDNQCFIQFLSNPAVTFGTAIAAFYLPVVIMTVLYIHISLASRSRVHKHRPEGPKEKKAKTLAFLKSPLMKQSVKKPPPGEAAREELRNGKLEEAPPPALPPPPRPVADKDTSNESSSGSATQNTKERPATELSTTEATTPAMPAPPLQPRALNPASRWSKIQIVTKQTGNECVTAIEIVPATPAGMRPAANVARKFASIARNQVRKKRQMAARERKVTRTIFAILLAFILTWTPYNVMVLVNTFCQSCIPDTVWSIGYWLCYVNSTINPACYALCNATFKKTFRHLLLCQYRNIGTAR
Compound,inhibition of aggregation [1],nuclei count [1],inhibition [2],nuclei count [2],"z-score [3, 13]","z-score [3, 14]","z-score [3, 15]",inhibition [4],fluorescence slope [5],NADPH fluorescence slope [6],slope [7],outcome [8],inhibition [9],inhibition [10],inhibition [11],fluorescence slope [12]
Cc1cn([C@H]2C=C[C@@H](CO)O2)c(=O)[nH]c1=O,-10.6% (inactive),106%,-114% (inactive),123%,-0.857,1.21,-0.244,7.39% (inactive),-0.461 (inactive),2.9e-05 (inactive),0.00508 (inactive),inactive,-4.19% (inactive) and -13.6% (inactive),16.3% (inactive),37.9% (inactive),–
O=c1n(CCCN2CCN(c3cccc(Cl)c3)CC2)nc2ccccn12,32% (inactive),90%,-117% (inactive),124%,-0.214,-1.66,0.38,-5.24% (inactive),-0.359 (inactive),-2.9e-05 (inactive),0.00504 (inactive),inactive,7.63% (inactive) and 123% (active),10.6% (inactive),31.8% (inactive),–
CC(=O)O[C@]1(C(C)=O)CC[C@H]2[C@@H]3C=C(Cl)C4=CC(=O)CC[C@]4(C)[C@H]3CC[C@@]21C,-13.1% (inactive),100%,-108% (inactive),126%,-0.773,-0.174,-0.613,5.79% (inactive),-0.438 (inactive),-6.7e-05 (inactive),0.00452 (inactive),–,8.01% (inactive),-5.93% (inactive),38.2% (inactive),–
CC(C)(C)NC[C@H](O)COc1nsnc1N1CCOCC1,-13.8% (inactive),102%,-120% (inactive),119%,-0.0639,-0.39,1.55,-10.4% (inactive),-0.502 (inactive),-5e-06 (inactive),0.00458 (inactive),inactive,-10.5% (inactive),6.87% (inactive),46.4% (inactive),–
O=c1[nH]c2ccccc2n1CCCN1CCN(C(c2ccccc2)c2ccccc2)CC1,0% (inactive),107%,-139% (inactive),123%,-0.406,-0.951,1.42,1.48% (inactive),-0.492 (inactive),1.6e-07 (inactive),0.00471 (inactive),inactive,0.779% (inactive) and 19.8% (inactive),18.3% (inactive),35.4% (inactive),–
NS(=O)(=O)c1cc2c(cc1Cl)NCNS2(=O)=O,-4.8% (inactive),107%,-46.3% (inactive),102%,-0.71,-0.153,-1.04,-0.493% (inactive),-0.428 (inactive),1.8e-05 (inactive),0.00467 (inactive),inactive,0.566% (inactive) and -18.6% (inactive),15.2% (inactive),40.7% (inactive),–
C[N+](C)(C)CCCCCCCCCC[N+](C)(C)C,-3.9% (inactive),89.1%,-38.7% (inactive),126%,-0.332,-0.124,-0.205,7.39% (inactive),-0.47 (inactive),-5.9e-05 (inactive),0.00465 (inactive),inactive,0.674% (inactive) and 0.681% (inactive),-7.67% (inactive),7.68% (inactive),–
OCCOCCN1CCN(C(c2ccccc2)c2ccc(Cl)cc2)CC1 (centres undefined),2.8% (inactive),101%,-65.7% (inactive),139%,-1.36,1.18,1.19,-0.828% (inactive),-0.46 (inactive),2.2e-05 (inactive),0.00446 (inactive),inactive,-13.4% (inactive),14.5% (inactive),34.4% (inactive),–
COc1cc(NS(=O)(=O)c2ccc(N)cc2)ncn1,15.6% (inactive),100%,-87.8% (inactive) and -123% (inactive),109% and 156%,-0.758 and -0.797,-0.381 and 0.601,1.83 and 0.0867,12.4% (inactive) and -1.98% (inactive),-0.448 (inactive) and -0.477 (inactive),-8.5e-05 (inactive) and -7.6e-05 (inactive),0.00452 (inactive),inactive,15.5% (inactive) and 12.3% (inactive),6.56% (inactive),32.2% (inactive),0.00587 (inactive)
CC1(C)O[C@@H]2C[C@H]3[C@@H]4C[C@H](F)C5=CC(=O)C=C[C@]5(C)[C@@]4(F)[C@@H](O)C[C@]3(C)[C@]2(C(=O)CO)O1,-15.7% (inactive),58%,-6.4% (inactive),102%,1.28,-0.179,-0.732,27.1% (inactive),-0.489 (inactive),1.8e-05 (inactive),0.00523 (inactive),inactive,-10.3% (inactive),5.68% (inactive),56.9% (active),–
CCCc1cc(=O)[nH]c(=S)[nH]1,6.2% (inactive),105%,-113% (inactive),126%,0.461,-0.47,-0.798,15.3% (inactive),-0.468 (inactive),-6.3e-05 (inactive),0.00437 (inactive),inactive,-10.4% (inactive),10.3% (inactive),30.1% (inactive),–
CC(=O)[C@H]1CC[C@H]2[C@@H]3CCC4=CC(=O)CC[C@]4(C)[C@H]3CC[C@]12C,-5.3% (inactive),74.7%,-153% (inactive),125%,-0.82,-0.521,-0.268,-0.493% (inactive),-0.446 (inactive),-4.8e-05 (inactive),0.00331 (inactive),inactive,2.24% (inactive) and 8.52% (inactive),3.73% (inactive),31.6% (inactive),–
Cc1cccc(Nc2ccccc2C(=O)O)c1C,-13.5% (inactive),100%,-91.2% (inactive),118%,-1.12,0.675,-0.849,19% (inactive),-0.511 (inactive),-5.8e-05 (inactive),0.00454 (inactive),inactive,25.5% (inactive),8.41% (inactive),14% (inactive),–
CC(=O)OCC1=C(C(=O)O)N2C(=O)[C@@H](NC(=O)Cc3cccs3)[C@H]2SC1,-14.4% (inactive),85.4%,-35% (inactive),116%,-0.65,-0.0505,-0.555,17.3% (inactive),-0.429 (inactive),-5.9e-05 (inactive),0.00483 (inactive),inactive,7.69% (inactive) and 18.3% (inactive),10.9% (inactive),35.2% (inactive),–
C1COC(NC(C2CC2)C2CC2)=N1,19% (inactive),109%,-91.3% (inactive),116%,-0.996,0.285,-0.338,25.7% (inactive),-0.468 (inactive),-4.8e-05 (inactive),0.00489 (inactive),–,2.12% (inactive) and 18.6% (inactive),-6% (inactive),20.5% (inactive),–
COc1cc(C2C(C#N)=C(N)Oc3cc(N)ccc32)cc(OC)c1OC (centres undefined),-94.1% (inactive),1.6%,-83.7% (inactive),80.5%,0.957,-0.28,-0.643,2.92% (inactive),-0.434 (inactive),1e-06 (inactive),0.00523 (inactive),inactive,4.51% (inactive),46.4% (inactive),88.5% (active),–
N[C@@H](Cc1cc(I)c(Oc2ccc(O)c(I)c2)c(I)c1)C(=O)O,2.4% (inactive),100%,-50.6% (inactive),107%,1.52,-0.0364,-0.441,9.37% (inactive),-0.512 (inactive),-3.3e-05 (inactive),0.00387 (inactive),inactive,36.6% (inactive),20.4% (inactive),29.6% (inactive),–
CC1(C)S[C@@H]2[C@H](NC(=O)Cc3ccccc3)C(=O)N2[C@H]1C(=O)O,9.3% (inactive),68.8%,-6% (inactive),104%,1.44,-1.24,-1.04,5.79% (inactive),-0.496 (inactive),-5.4e-05 (inactive),0.00416 (inactive),inactive,4.14% (inactive),20.3% (inactive),37.6% (inactive),–
